Source: PubChem BioAssay (NCI)
About 83,000 compounds went through this panel and 20% of them were active in at least one assay; those are over-represented in the sample as a whole.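 Treatment: one concentration, 48 hours, 96-well format. Scoring: percent growth, with anything below 10 considered active.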 Values without a mark were called inactive. Calls of active or inactive are those of the source.

The molecules below were run on HL-60(TB) leukemia (assay: NCI-60 one-dose screen, 48 h (100 = growth as untreated, 0 = no growth, -100 = all killed)). Details: 10 µM unless noted.

Row | Structure (SMILES) | growth
1 | CCCCn1c(-c2ccc(C(=O)O/N=C(\N)c3ccc4c(c3)OCO4)cc2)nc(-c2ccccc2)c1-c1ccccc1 | -52.4% (active)
2 | O=C(NOC(=O)c1ccccc1)c1ccccc1 | 87.1%
3 | C[n+]1ccc(CCc2c[nH]c3ccccc23)cc1 | 90.6%
4 | Clc1ccc2c(NCCNc3nc(-c4ccccc4)cc(-c4ccccc4)n3)ccnc2c1 | -46.6% (active)
5 | COCCn1cc(-c2nc(-c3cc4cccnc4n3C)cs2)c2cc(OC)ccc21 | 82.6%
6 | COc1ccc(Cn2cc3c(c2-c2cc(OC)c(OC)c(OC)c2)CCc2cnoc2-3)cc1 | 0.149% (active)
7 | Cc1cc(N/N=C/c2nc(-c3ccc(Cl)cc3)oc2C)c2cc(Br)ccc2n1 | 59%
8 | CCOC(=O)c1cc(C(=O)c2cc(OC)c(OC)c(OC)c2)n2c1ccc1c3cccnc3ccc12 | 13.3%
9 | COc1ccc(-c2cc(=O)c3c(OC)c4ccoc4c(/C=C/C=O)c3o2)cc1 | -3.36% (active)
10 | CCOC(=O)CC(=O)OC | 97%
11 | COc1ccc2nc(NNC(=O)c3cnccn3)c3cccn3c2c1 | -27.1% (active)
12 | C=C1C(=O)O[C@H]2[C@H]1CC/C(Cn1cc(-c3ccccc3C(F)(F)F)nn1)=C\CC[C@@]1(C)O[C@@H]21 | -13.3% (active)
13 | Clc1ccc(-c2nnc(COc3ccccc3Cl)o2)cc1 | 120%
14 | CC1C(c2ccccc2)OCCN1C(=S)Nc1ccc(S(=O)(=O)N2CCCCC2)cc1 (stereo not given) | 89.1%
15 | COc1ccc(/C=C/C(=O)c2c(C)nc3ccccc3c2/C=C/c2ccccc2)cc1O | 49.1%
16 | CN(C)[C@@H]1C(=O)C(C(N)=O)=C(O)[C@@]2(O)C(=O)C3=C(O)c4c(O)cc(CN5CCc6ccccc6C5)c(Cl)c4C[C@H]3C[C@@H]12 | -64.8% (active)
17 | CCOC(=O)C(=CNc1ccccc1Cl)C(=O)OCC | 86.4%
18 | Clc1ccc2nc(CI)c(CI)nc2c1 | 2.82% (active)
19 | NC[C@@H]1CCN(c2cc3c(cc2F)c(=O)n(N)c(=O)n3Cc2ccc(-c3ccccc3)cc2)C1 | 90.4%
20 | COc1ccc2c(c1)nc(N)c1c3cccnc3cn21 | 14.9%

Row | Structure (SMILES) | growth
21 | C=C1C(=O)O[C@H]2[C@H]1CC/C(COC(=O)NCC(C)c1ccc(CC(C)C)cc1)=C\CC[C@@]1(C)O[C@@H]21 (stereo not given in full) | -29.8% (active)
22 | O=C(CSc1ccc2nnc(-c3cccc(F)c3)n2n1)Nc1ccc2c(c1)OCO2 | 78.9%
23 | COc1cc(/C=C/C(=O)c2ccc(-n3cc(CN4CCN(c5cc6c(cc5F)c(=O)c(C(=O)O)cn6C5CC5)CC4)nn3)cc2)cc(OC)c1OC | 98.8%
24 | COc1ccc(C2=NN(C(=O)c3cc(OC)c(OC)c(OC)c3)C(c3ccc(C#N)cc3)C2)cc1OC (stereo not given) | 4.24% (active)
25 | C=C(C)[C@@H]1CC[C@]2(C(=O)OCCOCCOCC[P+](c3ccccc3)(c3ccccc3)c3ccccc3)CC[C@]3(C)[C@H](CC[C@@H]4[C@@]5(C)CC[C@H](OC(=O)C(Cl)Cl)C(C)(C)[C@@H]5CC[C@]43C)[C@@H]12 | -47.8% (active)
26 | Cc1csc(N/N=C/c2ccncc2)n1 | 92.6%
27 | C=CCn1c(C)nc2ccc(Nc3nc(Nc4ccc(F)cc4)nc4ccccc34)cc21 | 51.6%
28 | CN(C)CCCCC(C(=O)CBr)(c1ccccc1)c1ccccc1 | -36.1% (active)
29 | CN(C)CCCN1c2ccccc2Sc2ccc(C(F)(F)F)cc21 | 0.95% (active)
30 | Cc1nc2ccccc2n1C(=O)C[C@@H]1NC(=S)NC1=O | 101%
31 | Cn1cc(-c2nonc2-c2c[nH]c3ccccc23)c2cccnc21 | 4.76% (active)
32 | Cc1cc(=O)[nH]c(N/N=C/c2ccccc2O)n1 | 71.3%
33 | C/C(=N\Nc1cc(C)nc2ccc(Br)cc12)c1ccc([N+](=O)[O-])cc1 | -37.4% (active)
34 | C=C1C(=O)O[C@H]2[C@H]1CC/C(CNC(=O)Cc1c[nH]c3ccccc13)=C\CC[C@@]1(C)O[C@@H]21 | -52.4% (active)
35 | Nc1c(Br)cc(O)c2c1C(=O)c1ccccc1C2=O | 41.9%
36 | Cc1ccc(NC(=O)c2sc3nc(C)c(Br)c(C)c3c2N)cc1 | 95.2%
37 | O=C(/C=C/c1ccccc1Cl)c1cccc(OCCCCOc2cccc(C(=O)/C=C/c3ccccc3Cl)c2)c1 | 105%
38 | CCCCOc1ccc(C(C)(C)c2ccc(OCCCC)cc2)cc1 | 92.5%
39 | COc1ccc(C(c2cc(OC)c(OC)c(OC)c2)N2CCN(Cc3ccccc3)CC2)cc1 (stereo not given) | 23%
40 | Cc1nccc2c3ccc(OCc4cn(-c5ccc(Br)cc5)nn4)cc3n(CCCc3ccccc3)c12 | 46.1%
